In all, about 33,000 sequences were measured (“E-score (-0.5 to 0.5)”: median about -0.016, highest 2% from about 0.32 on). The list comes from a sample in which the highest values are over-represented; it also holds similar and randomly drawn sequences.

For the test, the target named is T1, Stp1 (UniProt B3LFK1).
T1 sequence: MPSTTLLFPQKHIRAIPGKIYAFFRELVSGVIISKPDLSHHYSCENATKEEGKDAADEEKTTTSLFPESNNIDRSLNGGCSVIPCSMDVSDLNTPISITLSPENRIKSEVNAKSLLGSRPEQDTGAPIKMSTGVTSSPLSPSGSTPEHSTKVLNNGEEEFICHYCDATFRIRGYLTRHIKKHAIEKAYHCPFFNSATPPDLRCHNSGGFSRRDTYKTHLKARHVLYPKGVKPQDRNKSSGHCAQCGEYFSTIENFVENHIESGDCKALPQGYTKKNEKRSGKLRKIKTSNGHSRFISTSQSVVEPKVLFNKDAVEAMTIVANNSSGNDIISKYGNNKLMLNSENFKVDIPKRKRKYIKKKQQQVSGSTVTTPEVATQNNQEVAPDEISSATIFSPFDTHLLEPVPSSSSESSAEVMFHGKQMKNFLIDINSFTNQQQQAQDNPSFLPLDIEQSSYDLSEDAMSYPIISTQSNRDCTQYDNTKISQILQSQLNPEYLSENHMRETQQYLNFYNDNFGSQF
Put plainly: PBM E-score (8-mer binding enrichment) (E-score (-0.5 to 0.5)); higher = stronger / more preferred TF binding. The following applies: protein concentration: 200 nM; construct: GST-full length. The procedure:
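Universal 'all 10-mer' protein binding microarrays (Agilent AMADID 015681) probed with GST-tagged S. cerevisiae TFs (full-length or DBD) made by in vitro transcription/translation (PURExpress), about 100-200 nM. Bound TF was detected with fluorescent anti-GST. Each ungapped 8-mer (which stands for itself and its reverse complement) is scored by the PBM enrichment score (E-score), a modified Wilcoxon-Mann-Whitney statistic from -0.5 to +0.5, computed with the Universal PBM Analysis Suite. Scale: above 0.35 generally sequence-specific binding.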
In the case of CGGCTTAC, the “PBM E-score” value is 0.104.

Take GGCGCGAA: the “PBM E-score” value was found to be 0.37.

As to AGATGAGG, the “PBM E-score” value amounted to -0.192.

As for CCCGCCGG, the “PBM E-score” value is -0.213.

Regarding CACGCATC, the “PBM E-score” value is 0.0489.

Take CGCGTTTA: the “PBM E-score” value was -0.0505.

Regarding TACAGAAA, the “PBM E-score” value is 0.212.

On to AGTAAGGC, for which the “PBM E-score” value is 0.163.

With GACGGCAA, the “PBM E-score” value was determined as 0.325.

For the sequence GCCGTACC, the “PBM E-score” value came to 0.46.

As to ACCTCCCG, the “PBM E-score” value is -0.269.

Regarding GAGTGCGA, the “PBM E-score” value is -0.046.

As for AAGCGCGG, the “PBM E-score” value was 0.171.

As to CTGCCGTC, the “PBM E-score” value came to 0.299.

As to AACGGGCT, the “PBM E-score” value was -0.293.

On to CCTCCTCG, for which the “PBM E-score” value turned out to be -0.21.

Take ATCGTTTC: the “PBM E-score” value was -0.0261.

As for TAACGCCA, the “PBM E-score” value is 0.133.

Consider ATCACGGC, for which the “PBM E-score” value came to 0.351.

Consider ACTGGCAG, for which the “PBM E-score” value was determined as 0.0412.

Consider AGGCGCAA, for which the “PBM E-score” value worked out at 0.279.

ACCAAGGT: the “PBM E-score” value was 0.0467.

As for CCAACAAG, the “PBM E-score” value was 0.00906.

Consider GTGGGCAA, for which the “PBM E-score” value was -0.0572.

Regarding ATCAACCG, the “PBM E-score” value was -0.0921.

As for CGTATAAA, the “PBM E-score” value came out at 0.319.

On to AAGGCACG, for which the “PBM E-score” value turned out to be 0.397.

On to AGTGCCTC, for which the “PBM E-score” value was 0.347.

TCCCATCA: the “PBM E-score” value is -0.201.

As for ATCAATGG, the “PBM E-score” value was -0.0372.

For the sequence AAAAACGA, the “PBM E-score” value was 0.128.

For the sequence ACGCCGCC, the “PBM E-score” value stood at 0.355.

In the case of CTCCGCCC, the “PBM E-score” value is -0.192.

As for GAAGGCAA, the “PBM E-score” value is 0.218.

For GCCGCGAA, the “PBM E-score” value was 0.159.

For AGTGCGGA, the “PBM E-score” value came to 0.224.

For the sequence AAACCGGG, the “PBM E-score” value was -0.195.

Take GCCACGCC: the “PBM E-score” value is 0.267.

As for AAATTCCG, the “PBM E-score” value is 0.126.

On to AGGCGATC, for which the “PBM E-score” value turned out to be 0.128.

Regarding AAGGCGAT, the “PBM E-score” value amounted to 0.329.

For the sequence CACTCGGC, the “PBM E-score” value amounted to 0.28.

As for GCCTTTCC, the “PBM E-score” value is 0.381.

Turning to ACGTGCGA, the “PBM E-score” value was 0.00881.

Take GCCGTAGA: the “PBM E-score” value turned out to be 0.427.

With AAAGGGAC, the “PBM E-score” value was -0.055.

Take GCCGTAGC: the “PBM E-score” value stood at 0.444.

Consider CGAGAAGC, for which the “PBM E-score” value came to -0.112.

For CACGGTAC, the “PBM E-score” value was 0.0963.

In the case of AACAGTCC, the “PBM E-score” value is -0.215.

With ATCGCGGC, the “PBM E-score” value came out at 0.238.

For the sequence ACCTGGAT, the “PBM E-score” value stood at -0.266.

As to AGCACGGA, the “PBM E-score” value was 0.114.

Consider GCGTGAGC, for which the “PBM E-score” value turned out to be 0.193.

As to GCCTCTAA, the “PBM E-score” value is 0.0553.

For AGGGCGAA, the “PBM E-score” value was -0.0283.

AACGGCCA: the “PBM E-score” value is 0.214.

On to GGATCTAC, for which the “PBM E-score” value is -0.105.

As to TGAGATCA, the “PBM E-score” value is 0.0358.

On to CGCCTTTC, for which the “PBM E-score” value is 0.354.

Turning to AACGGCGC, the “PBM E-score” value is 0.477.

As to AGGTGGCG, the “PBM E-score” value amounted to -0.0008.

Turning to ACCGCCTC, the “PBM E-score” value is -0.0359.

Take CAATACGC: the “PBM E-score” value was 0.175.

On to CGGCCCAC, for which the “PBM E-score” value was determined as -0.051.

ATCGCCTC: the “PBM E-score” value was 0.356.

As to CCCCCGCG, the “PBM E-score” value is -0.0598.

Turning to AGGCGGCC, the “PBM E-score” value stood at 0.147.

Regarding CATACTTA, the “PBM E-score” value is -0.00908.

For the sequence CAAAGCCA, the “PBM E-score” value is 0.0366.

For TACGGTAA, the “PBM E-score” value is 0.157.

As for AATCCGCG, the “PBM E-score” value was 0.111.

Turning to AAGGAGCC, the “PBM E-score” value is -0.0111.

In the case of CAGGCACA, the “PBM E-score” value is -0.259.

As to CTAAACTA, the “PBM E-score” value is -0.0468.

For the sequence ATGGCGGG, the “PBM E-score” value is -0.132.

With ATACTCGC, the “PBM E-score” value is -0.0916.

With AAGAACGC, the “PBM E-score” value stood at 0.185.

With CTCGCCTC, the “PBM E-score” value worked out at 0.00469.

Turning to AGCCTTGC, the “PBM E-score” value is 0.325.

Consider CGCACCGA, for which the “PBM E-score” value is 0.0478.

For AATGCCGA, the “PBM E-score” value was 0.303.

Consider CCGCCTAC, for which the “PBM E-score” value is -0.0313.

For AGCGCCGC, the “PBM E-score” value was determined as 0.481.

Consider CAGGCACG, for which the “PBM E-score” value amounted to 0.174.

ATACTGGC: the “PBM E-score” value amounted to -0.284.
